# Out of some 53,000 compounds screened, about 900 (1.7%) showed an effect of 50% or more. This excerpt belongs to a sample that is enriched for strong results.
# Tested on: Mycobacterium tuberculosis
# Assay: Cornell - Phenotypic assay to identify agents that inhibit growth of Mycobacterium tuberculosis
# Assay type: functional
# Design: scale not given: direction of the effect not stated beside the values
# Conditions: 10 mM as filed; unlikely as a test dose
row,Compound,Percent Effect
1,Cc1cc(-c2ccc(=O)n(CCNC(=O)C3CC3)n2)c(C)o1,55.53%
2,NC(=O)c1cnc(NC2CCC(c3ccccc3)CC2)c(Cl)c1 (stereo not drawn),57.03%
3,CN(C)C(=O)C1CN(c2ccncn2)CCN(C2CCOCC2)C1 (stereo not drawn),-28.59%
4,CCc1ncc(CN2C[C@@H]3C[C@@H](O)CN3C[C@@H]2Cc2ccccc2)cn1,42.85%
5,CNc1ccc(C2CN(c3cc(C)ncn3)CCO2)nc1 (stereo not drawn),34.11%
6,Cc1cc(-c2cc(N)c(=O)n(CC(=O)NCC3CCCCC3)n2)c(C)o1,-31.85%
7,COCCN1CCC(Cc2cnc(-c3ccccc3C(=O)O)cn2)CC1,-34.65%
8,COCC(C)NC(=O)NCCCc1cc(N)n(-c2ccccc2)n1 (stereo not drawn),4.106%
9,O=C(O)C(F)(F)F.O=C1[C@H]2CN(CC3CC3)C[C@H]2CN1Cc1cccc(F)c1,9.244%
10,Cc1nnc(NC(=O)c2cc(S(=O)(=O)N3CCSCC3)c[nH]2)s1,-1.205%
11,COCCN1C(=O)CO[C@H]2CN(Cc3cccc(OC)c3F)C[C@@H]21,-23.69%
12,CC(C)c1nccn1-c1nccnc1C1CCCN1Cc1cccnc1 (stereo not drawn),-9.727%
13,COCc1cc(N2CCc3onc(-c4cccc(OC)c4)c3C2)ncn1,25.42%
14,O=C(c1csc(-c2cnccn2)n1)N1CCCC1Cn1cccn1 (stereo not drawn),-12.16%
15,CNC(=O)C1(C)CN(Cc2cn(C)c3ccc(F)cc23)CCO1 (stereo not drawn),75.75%
16,CCS(=O)(=O)N1CCCn2cnc(COc3cccnc3)c2C1.O=C(O)C(F)(F)F,13.68%
17,CCC(CO)NCc1ccc(-c2ccc(F)cc2)o1.Cl (stereo not drawn),35.55%
18,Cc1cc(=O)n2ncnc2n1CC(O)c1cc(F)ccc1F (stereo not drawn),-70.76%
19,Cc1ccc2c(CC(=O)N(C)CCN(C)C)c(C)[nH]c2c1C.O=C(O)CC(O)(CC(=O)O)C(=O)O,8.878%
20,Cc1nnc(CN2CCCC2c2ccsc2)o1 (stereo not drawn),14.43%
21,CC(C)CCc1noc(C[S+]([O-])CC(=O)NCc2ccccc2)n1 (stereo not drawn),-9.037%

row,Compound,Percent Effect
1,CN(CC(=O)NCc1ccccn1)C1CCCN(c2cccnn2)C1 (stereo not drawn),-22.52%
2,O=C(NC1CCN(CC2CC2)C1)N1CCC(OC2CCCCC2)CC1 (stereo not drawn),28.71%
3,CCc1noc(CNc2ccc(C(=O)N3CCCC3)cc2C)n1,-69.23%
4,CCCc1cncnc1N1CCC(NCc2ccc(O)cc2)CC1,28.01%
5,CS(=O)(=O)N1CCN(Cc2ccc(F)cc2Br)CC1,31.68%
6,COc1cccc2c3c(c(=O)[nH]c12)CCC(C)(C)O3,14.12%
7,Cc1cc(C)cc(C(=O)N2CCN(C(=O)N(C)C)CC2(C)C)c1,26.69%
8,Cc1cc(O)cc(C2CCCN2C(=O)c2ccn(C)n2)n1 (stereo not drawn),-43.03%
9,N#Cc1cn[nH]c1NCc1cc(Br)ccc1O,-2.668%
10,COC(=O)c1cccn1C1CCN(C(=O)c2ccc(C)[nH]c2=O)CC1,-31.25%
11,Br.O=C(CN(C1=NCCCCC1)c1ccc(Cl)cc1)c1ccccc1,14.11%
12,CCCS(=O)(=O)N1CCN(c2ccnc(N3CCCCC3)n2)CC1,50.94%
13,COCc1nc2cc(NCc3csc(C)n3)ccc2o1,107.6%
14,CC1Cc2ccccc2N1Cc1occc1C(=O)OCC(N)=O (stereo not drawn),46.11%
15,c1cc(N2CCOCC(Cc3ccc4[nH]ccc4c3)C2)ncn1 (stereo not drawn),9.694%
16,CCc1ccc(O)c(C(=O)N2CCN(CC(=O)N(CC)CC)CC2)c1,-14.81%
17,NC(=O)CN1CC(c2nc(C3CC3)no2)C1.O=C(O)C(=O)O,-1.644%
18,Cc1nc(C)n(CC2CCCN(CCOc3ccccc3F)C2)n1 (stereo not drawn),-21.82%
19,Cc1ccc(CNCc2cccc3cn[nH]c23)c(OC2CCOC2)c1 (stereo not drawn),31.88%
20,COc1ccccc1CCNC(=O)C1CCC(Cn2cnnn2)CC1 (stereo not drawn),3.007%
21,CCNC(=O)c1cn2cc(-c3ccccc3Cl)n(CC3CC3)c(=O)c2n1,93.59%

row,Compound,Percent Effect
1,CN1CCC(c2[nH]ncc2S(C)(=O)=O)CC1,6.792%
2,Cc1cn2c(n1)CCC(NC(=O)CCOc1ccccc1F)C2 (stereo not drawn),-34.23%
3,C/N=C1\c2cc3cc(OC)ccc3n2CCN1Cc1ccccc1.O=C(O)C(F)(F)F,22.23%
4,COc1cccc(S(=O)(=O)NC(=O)CCC2CCCC2)c1,12.89%
5,c1cc(-c2ccc3c(c2)C2(CC3)CCN(c3nncs3)CC2)ccn1,26.32%
6,Cc1cnn(CC2CN(c3cnc4ccccc4n3)CCO2)c1 (stereo not drawn),106.1%
7,CC(C)NC(=O)C(C)NC(=O)N1CCN(c2ccc(Cl)cc2)CC1 (stereo not drawn),-27.07%
8,CCCNC(=O)NC(C)c1ccccn1 (stereo not drawn),55.13%
9,O=C(O)c1sccc1Oc1ccc(NC(=O)C2CC2)cc1,55.89%
10,Cc1ccc(N(C)[C@@H]2CC[C@@H]3CN(C(=O)C4CCOCC4)C[C@@H]32)nn1,-1.727%
11,COCC(=O)N1CCOC(c2cccc(-c3cncnc3)n2)C1 (stereo not drawn),-11.99%
12,NC(=O)CCSc1n[nH]c(-c2ccc3c(c2)CCC3)n1,8.887%
13,CS(=O)(=O)N1CCCC(C(=O)Nc2cnn(Cc3ccc(Cl)cc3)c2)C1 (stereo not drawn),6.456%
14,COc1cccc2c3c(c(=O)n(C)c12)CCC(C)(C)O3,52.61%
15,O=C(CN1CCc2cncnc2C1)Nc1ccc(Cl)cn1,-14.12%
16,CC(=O)N1CCC1c1nc(-c2ccc(C)s2)no1 (stereo not drawn),7.935%
17,NC(=O)NCC(=O)N1CCCC(OCc2cccnc2)C1 (stereo not drawn),-45.31%
18,COCCn1ccc(=O)c(OCC(=O)Nc2cccc(OC)c2)c1C,-5.179%
19,CC(C)[C@H]1CN(Cc2ccncc2)C[C@@H]1NC(=O)C1(C#N)CCOCC1,8.101%
20,CCCNC(=O)c1cncc(CC2CCCN(C)C2)c1 (stereo not drawn),-32.48%
21,O=C(Nc1cccc(OCc2ccc(F)cc2)c1)C1COCCO1 (stereo not drawn),107.1%

# — ChEMBL document CHEMBL3988442, “University of Dundee, Small-Polar-MMV Screening Library” (2021)
